From PubChem BioAssay (NCATS)
Records with an inconclusive call do not appear. Activity calls are given as the source filed them. The call rests on the fitted dose curve; in most records, active means well fitted cell-killing curve with a large enough effect; inconclusive means small, poorly fitted or top-dose-only effect, or effect the other way; inactive means flat fitted curve, though single readings scatter.

Test system: Hek293T
Assay: Primary qHTS to identify gynecologic anti-cancer compounds using libraries of approved drugs and bioactive compounds (AID 1345084); further: nearly all actives have a fitted effect of over 55% in size
Conditions: Gynecologic cancer cell panel viability, ATPlite luminescence, 48 h, control line for the selectivity index; series mostly up to 57.5 µM; activity change, negative = cytotoxicity: at the top concentration
Method in brief: (§1)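 Measured: luminescence after ATPlite addition (15 min, RT). Exposure: 48 h, 37 C, 5% CO2.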
On the % scale 0 is the no-effect control and ±100 the full control effect; potency means the concentration at half of the fitted maximal effect.

Row | SMILES | activity change, negative = cytotoxicity | Potency
1 | O=[N+]([O-])c1ccc(-[n+]2nc(-c3ccccc3)nn2-c2ccc(I)cc2)cc1 | 2.56% (inactive) | –
2 | COc1ccccc1NC(=O)Nc1ccc2ccccc2c1 | -5.01% (inactive) | –
3 | CCC(C)n1cc(C)c2c(C(=O)NCc3c(C)cc(C)[nH]c3=O)cc(-c3ccc(N4CCNCC4)nc3)cc21 (centres undefined) | 2.48% (inactive) | –
4 | CC(C)[C@@H](C)/C=C/[C@@H](C)[C@H]1CC[C@H]2C3=CC=C4C[C@@H](O)CC[C@]4(C)C3=CC[C@]12C | -3.34% (inactive) | –
5 | Cn1c(NC[C@@H](N)Cc2ccccc2)nc(-c2ccncc2)c(-c2ccc3ccccc3c2)c1=O | 0.493% (inactive) | –
6 | CC1(C)CC[C@]2(C(=O)OC3OC(CO)C(O)C(O)C3O)CC[C@]3(C)C(=CCC4[C@@]5(C)CC[C@H](OC6OC(C(=O)O)C(O)C(O)C6O)C(CO)(CO)C5CC[C@]43C)[C@@H]2C1 (some centres undefined) | -26.5% [at 11.6 µM] (inactive) | –
7 | CCOC(=O)c1cnn(-c2ccc(NC(=O)C(Cl)=C(Cl)Cl)cc2)c1C(F)(F)F | -0.0281% (inactive) | –
8 | CC(=O)N1c2ccc(-c3ccc(C(=O)O)cc3)cc2C(Nc2ccc(Cl)cc2)CC1C (centres undefined) | -27.4% (inactive) | –
9 | COc1ccc(C(=O)N(CCC(C)C)Cc2nc(C)c(C)n2Cc2ccccc2C)c(OC)c1 | -21.6% (inactive) | –
10 | O=C(Nc1ccc(F)cc1)N1CCc2ccccc2C1c1ccc(C(F)(F)F)cc1 (centres undefined) | -2.24% (inactive) | –
11 | Cc1ccc(C(=O)N2CCN(c3ccc([N+](=O)[O-])cc3)CC2)cc1Cl | -20.7% (inactive) | –
12 | CN(C)C(=O)c1cc2cnc(Nc3ccc(N4CCNCC4)cn3)nc2n1C1CCCC1 | 2.3% (inactive) | –
13 | C=C1/C(=C/C=C2\CCC[C@]3(C)[C@@H]([C@H](C)/C=C/C(=O)C4CC4)CC[C@@H]23)C[C@@H](O)C[C@@H]1O | -1.86% (inactive) | –
14 | CC(C)(C)c1ccc(-c2nc3ccccc3[nH]2)cc1 | – | 2.24 µM (active)
15 | CCN1CCN(Cc2ccc(-c3cc4c(NC(C)c5ccccc5)ncnc4[nH]3)cc2)CC1 (centres undefined) | -11.3% (inactive) | –
16 | CN1CCN(C(=O)c2ccc(Nc3nccc(-c4cccs4)n3)cc2Cl)CC1 | -6.27% (inactive) | –
17 | Cc1ccc2c(Nc3ccc(Cl)cc3)nccc2c1Nc1ncccc1-c1ncnc2nc[nH]c12 | -24.7% (inactive) | –
18 | COc1ccccc1-c1cc(Nc2cccc(CS(N)(=O)=O)c2)ncn1 | – | 20 µM (active)
19 | Cc1ccc(C2(COC(=O)C(C)C)CO2)c(OC(=O)C(C)C)c1 (centres undefined) | -8.46% [at 38.5 µM] (inactive) | –
20 | COc1cc2ncnc(Oc3cccc(NC(=O)Nc4cc(C(C)(C)C(F)(F)F)on4)c3)c2cc1OC | 1.9% (inactive) | –
21 | CN(CCCNC(=O)c1ccc2nc3c(c(Cl)c2c1)CCCC3)Cc1ccccc1 | -1.17% (inactive) | –
22 | CCN(CCCOc1ccc2c(Nc3cc(CC(=O)Nc4cccc(F)c4)[nH]n3)ncnc2c1)CCOP(=O)(O)O | 2.48% (inactive) | –
23 | OCC(Cc1ccccc1)Nc1nc(Oc2ccc3c(c2)CCC3)nc2c1ncn2Cc1ccc(-c2ccccc2)cc1 (centres undefined) | -29.8% (inactive) | –
24 | CCN(CC)c1ccc(C(=C2C=CC(=[N+](CC)CC)C=C2)c2cc(S(=O)(=O)O)ccc2S(=O)(=O)[O-])cc1 | – | 12.6 µM (active)
25 | O=C(NC(NC(=S)Nc1ccc(F)c([N+](=O)[O-])c1)C(Cl)(Cl)Cl)C(c1ccccc1)c1ccccc1 (centres undefined) | -0.478% [at 25.3 µM] (inactive) | –
26 | Cc1[nH]c(/C=C2\C(=O)Nc3ccc(F)cc32)c(C)c1C(=O)NC[C@H](O)CN1CCOCC1 | 6.99% (inactive) | –
27 | CC1CCC2C(=CCC(O)C2(C)C)C1(C)Cc1c(O)cc(CO)c(C=O)c1O (centres undefined) | -26.6% [at 38.5 µM] (inactive) | –
28 | CCCCn1c(-c2ccccc2)nc(-c2ccccc2)c1CN(Cc1ccc2c(c1)OCO2)Cc1ccc2c(c1)OCO2 | 0.798% (inactive) | –
29 | O=C(NCc1ccc(Oc2ccccc2)cc1)c1nc(-c2cc(Br)c(O)c(Br)c2)no1 | -0.842% (inactive) | –

Test system: JEG-3
Assay: as above
Conditions: Gynecologic cancer cell panel viability, ATPlite luminescence, 48 h; series mostly up to 57.5 µM; activity change, negative = cytotoxicity: at the top concentration
Method in brief: as §1

Row | SMILES | activity change, negative = cytotoxicity | Potency
30 | O=[N+]([O-])c1ccc(-[n+]2nc(-c3ccccc3)nn2-c2ccc(I)cc2)cc1 | -15.7% (inactive) | –
31 | COc1ccccc1NC(=O)Nc1ccc2ccccc2c1 | 0.461% (inactive) | –
32 | C=C(C)C(=O)OC1[C@@H]2C(=C)C(=O)O[C@@H]2C[C@@H](C)[C@@H]2C=CC(=O)[C@@]12C (some centres undefined) | 2.06% [at 38.5 µM] (inactive) | –
33 | COc1cc2ncnc(Nc3ccc(Oc4ccccc4)cc3)c2cc1OC | -9.4% (inactive) | –
34 | CCC(C)n1cc(C)c2c(C(=O)NCc3c(C)cc(C)[nH]c3=O)cc(-c3ccc(N4CCNCC4)nc3)cc21 (centres undefined) | 4.33% (inactive) | –
35 | CC(C)[C@@H](C)/C=C/[C@@H](C)[C@H]1CC[C@H]2C3=CC=C4C[C@@H](O)CC[C@]4(C)C3=CC[C@]12C | -1.21% (inactive) | –
36 | Cn1c(NC[C@@H](N)Cc2ccccc2)nc(-c2ccncc2)c(-c2ccc3ccccc3c2)c1=O | -2.82% (inactive) | –
37 | Nc1ncnc2c1ncn2[C@@H]1O[C@H](CO)C[C@H]1O | -15.8% (inactive) | –
38 | COc1ccc(C(=O)N(CCC(C)C)Cc2nc(C)c(C)n2Cc2ccccc2C)c(OC)c1 | -0.792% (inactive) | –
39 | O=C(Nc1ccc(F)cc1)N1CCc2ccccc2C1c1ccc(C(F)(F)F)cc1 (centres undefined) | -6.2% (inactive) | –
40 | Cc1ccc(C(=O)N2CCN(c3ccc([N+](=O)[O-])cc3)CC2)cc1Cl | -4.19% (inactive) | –
41 | CN(C)C(=O)c1cc2cnc(Nc3ccc(N4CCNCC4)cn3)nc2n1C1CCCC1 | -5.32% (inactive) | –
42 | C=C1/C(=C/C=C2\CCC[C@]3(C)[C@@H]([C@H](C)/C=C/C(=O)C4CC4)CC[C@@H]23)C[C@@H](O)C[C@@H]1O | 4.21% (inactive) | –
43 | CC1OC2OC3C(OCC(O)C3O)OC(=O)C34CCC(C)(C)CC3C3=CCC5C6(C)CC(O)C(OC7OC(CO)C(O)C(O)C7OC7OCC(OC(=O)CC(C)(O)CC(=O)OC1C(OC1OCC(O)C(O)C1O)C2O)C(O)C7O)C(C)(CO)C6CCC5(C)C3(C)CC4O (centres undefined) | 0.906% [at 25.3 µM] (inactive) | –
44 | CC(C)(C)c1ccc(-c2nc3ccccc3[nH]2)cc1 | – | 1.78 µM (active)
45 | COc1cc(O)c(C(=O)CCc2ccc(O)cc2)c(O[C@@H]2O[C@H](CO)[C@@H](O)[C@H](O)[C@H]2O)c1 | -2.02% [at 25.3 µM] (inactive) | –
46 | CCN1CCN(Cc2ccc(-c3cc4c(NC(C)c5ccccc5)ncnc4[nH]3)cc2)CC1 (centres undefined) | 6.21% (inactive) | –
47 | Cc1ccc2c(Nc3ccc(Cl)cc3)nccc2c1Nc1ncccc1-c1ncnc2nc[nH]c12 | -11.8% (inactive) | –
48 | Cc1ccc(C2(COC(=O)C(C)C)CO2)c(OC(=O)C(C)C)c1 (centres undefined) | -16.9% [at 38.5 µM] (inactive) | –
49 | CC1(C)CC23[C@@H]4CC(=O)[C@@H]2COC(=O)[C@@H]3CC[C@H]41 | 1.98% (inactive) | –
50 | COc1cc2ncnc(Oc3cccc(NC(=O)Nc4cc(C(C)(C)C(F)(F)F)on4)c3)c2cc1OC | -1.14% (inactive) | –
51 | O=C(NNc1ccccc1)c1ccncc1 | 24.1% (inactive) | –
52 | CN(CCCNC(=O)c1ccc2nc3c(c(Cl)c2c1)CCCC3)Cc1ccccc1 | -10.7% (inactive) | –
53 | CCN(CCCOc1ccc2c(Nc3cc(CC(=O)Nc4cccc(F)c4)[nH]n3)ncnc2c1)CCOP(=O)(O)O | -3.46% (inactive) | –
54 | O=C(NC(NC(=S)Nc1ccc(F)c([N+](=O)[O-])c1)C(Cl)(Cl)Cl)C(c1ccccc1)c1ccccc1 (centres undefined) | -1.57% [at 25.3 µM] (inactive) | –
55 | Cc1[nH]c(/C=C2\C(=O)Nc3ccc(F)cc32)c(C)c1C(=O)NC[C@H](O)CN1CCOCC1 | 2.47% (inactive) | –
56 | CC1CCC2C(=CCC(O)C2(C)C)C1(C)Cc1c(O)cc(CO)c(C=O)c1O (centres undefined) | 3.1% [at 38.5 µM] (inactive) | –
57 | CCCCn1c(-c2ccccc2)nc(-c2ccccc2)c1CN(Cc1ccc2c(c1)OCO2)Cc1ccc2c(c1)OCO2 | -27.4% (inactive) | –
58 | COc1ccc(CNC(=O)Nc2ncc([N+](=O)[O-])s2)cc1 | -9.67% (inactive) | –
59 | O=C(NCc1ccc(Oc2ccccc2)cc1)c1nc(-c2cc(Br)c(O)c(Br)c2)no1 | -6.41% (inactive) | –
